Data as given in PubChem BioAssay AID1224904 (Broad Institute, 2016).
Among all 37,000 compounds or so, about 290 (0.78%) were called active. Roughly 10% stayed inconclusive and do not appear here.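 Rule for the calls: active = mean inhibition of at least 10% in the main channel, exceeding the control channel by a set limit; inconclusive = inhibition of 10% or more but channel gap under a set limit; inactive = mean inhibition below 10%.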 For the sample, actives were picked, then their nearest neighbours and some compounds at random.

Assay: inhibitors of DUX4-driven ZSCAN4 reporter expression, primary screen, 293T cells, Gaussia and Italica luciferase (AID 1224904);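 for activity change, negative = inhibition: 0% = median of neutral control wells and -100% = median of positive control wells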
Settings: 293T-iDUX4 ZSCAN4-Gaussia luciferase reporter, 24 h, stronger effect = lower value, concentration not given here; for Gaussia minus Italica difference: measured here: selective DUX4 reporter inhibition
[1] = measured here: Italica tet-on control reporter

SMILES | activity change, negative = inhibition | activity change, negative = inhibition [1] | Gaussia minus Italica difference
CCS(=O)(=O)N1Cc2cc(C(=O)N(C)C)nc(-c3cccc(-c4ccc(C#N)cc4)c3)c2[C@H]1CCO | 0.897% (inactive) | 2.65% | -1.75%
COCC(=O)Nc1ccc2c(c1)OC[C@@H](C)N(C(=O)CC1CC1)C[C@@H](C)[C@@H](OC)CN(C)C2=O | -1.74% (inactive) | -0.0881% | -1.65%
O=C(C[C@@H]1CC[C@@H]2[C@H](COC[C@H](O)CN2S(=O)(=O)c2ccc(F)cc2)O1)NCc1ccc(Cl)c(Cl)c1 | -7.18% (inactive) | -12.4% | 5.22%
COc1ccccc1S(=O)(=O)N1CC[C@H]2[C@@H](CO)N(C)c3ccc(C#Cc4ccccc4)cc3[C@H]21 | 8.89% (inactive) | 12.9% | -4.03%
O=C(C[C@@H]1CC[C@H]2[C@@H](COC[C@@H](O)CN2Cc2nccs2)O1)NCc1ccc(-c2ccccc2)cc1 | -5.3% (inactive) | -11.9% | 6.63%
CN(C)C(=O)c1cccc(-c2ccc3c(c2)[C@H]2[C@H](CCN2C(=O)c2cccnc2)[C@H](CO)N3)c1 | -0.714% (inactive) | 0.0796% | -0.793%
CCCNC(=O)Nc1ccc2c(c1)C(=O)N(C)C[C@H](OC)[C@H](C)CN[C@@H](C)CO2 | 5.48% (inactive) | 4.45% | 1.03%
O=C(C1CCCC1)N1CC2(C1)[C@H](c1ccccc1)[C@H](CO)N2CCC(F)(F)F | -0.604% (inactive) | 2.75% | -3.36%
C/C=C/c1ccc([C@H]2[C@@H](CO)N(S(C)(=O)=O)[C@@H]2CN(C)C(=O)CC)cc1 | -5.98% (inactive) | -3.34% | -2.63%
CCC(=O)N1C[C@@H](C)[C@H](OC)CN(C)C(=O)c2cc(NC(=O)c3cc(C)on3)ccc2OC[C@@H]1C | -1.43% (inactive) | 2.42% | -3.85%
CCC(=O)N1CC2(C1)[C@@H](c1ccc(-c3ccc(C#N)cc3)cc1)[C@H](CO)N2C(C)=O | 10.1% (inactive) | -1.24% | 11.4%
C[C@H](CO)N1C[C@H](C)[C@@H](CN(C)Cc2ccc(C(F)(F)F)cc2)OCc2ccccc2-c2c(n(C)c3ccccc23)C1=O | -40.3% (active) | -11% | -29.3%
C[C@H]1CN([C@@H](C)CO)S(=O)(=O)c2ccc(-c3ccncc3)cc2O[C@H]1CN(C)S(C)(=O)=O | -0.678% (inactive) | 4.8% | -5.48%
CN1c2ccc(Br)cc2[C@@H]2[C@@H](CCN2C(=O)Cc2ccccc2)[C@@H]1CO | 6.02% (inactive) | 3.73% | 2.29%
O=C(C[C@@H]1CC[C@H]2[C@@H](COC[C@@H](O)CN2C(=O)Nc2ccc(Cl)cc2)O1)NC1Cc2ccccc2C1 | 3.16% (inactive) | 10.4% | -7.28%
CO[C@@H](CN(C)C(=O)Nc1ccc(F)cc1)[C@H](C)CN(Cc1ccccc1Cl)[C@@H](C)CO | 1.39% (inactive) | -1.3% | 2.69%

SMILES | activity change, negative = inhibition | activity change, negative = inhibition [1] | Gaussia minus Italica difference
CN1C(=O)c2cc(NC(=O)c3ccc(F)c(F)c3)ccc2OC[C@H]2O[C@@H](CC(=O)N3CCCCC3)CC[C@H]21 | -2.75% (inactive) | -1.85% | -0.906%
CC=Cc1ccc2n(c1=O)C[C@@H]1[C@@H](CO)[C@H](C(=O)N(C)C)N(CC3CCOCC3)[C@H]21 (mixture of isomers) | 3.1% (inactive) | 6.26% | -3.17%
COc1cccc(C(=O)N2C[C@@H]3[C@H](c4ccccc42)[C@H](CO)N3Cc2ccccc2F)c1 | -0.575% (inactive) | 3.46% | -4.03%
C[C@H](O)C#Cc1ccc([C@@H]2[C@H](CO)N3CCCCN(CC4CC4)C[C@@H]23)cc1 | 4.25% (inactive) | 9.01% | -4.76%
C[C@@H]1CN([C@@H](C)CO)C(=O)c2c(c3ccccc3n2C)-c2ccccc2CO[C@@H]1CN(C)Cc1cccc(C(=O)O)c1 | 7.37% (inactive) | 5% | 2.36%
O=C1N[C@H](c2ccccc2)COCc2cn(nn2)CC[C@@H]1Cc1ccc(Cl)cc1 | -6.57% (inactive) | -14.5% | 7.94%
C[C@@H]1CN([C@@H](C)CO)C(=O)Cc2cc(NC(=O)Nc3cccc4ccccc34)ccc2O[C@H]1CN(C)S(=O)(=O)c1ccc(Cl)cc1 | -2.17% (inactive) | 3.22% | -5.4%
COCC(=O)N1[C@@H](CO)[C@H](c2ccccc2)C12CN(C(=O)NC1CCCCC1)C2 | 12.7% (inactive) | 4.2% | 8.54%
CO[C@H]1CN(C)C(=O)c2ccc(NS(C)(=O)=O)cc2OC[C@@H](C)N(Cc2ccccc2)C[C@@H]1C | 3.45% (inactive) | 1.74% | 1.71%
CC(C)[C@@H]1COCc2cnnn2CCC[C@H](C)C(=O)N1 | -1.36% (inactive) | -1.01% | -0.347%
CC(C)NC(=O)Nc1ccc2c(c1)C(=O)N(C)[C@H]1CC[C@H](CC(=O)NCc3ccc(F)cc3)O[C@H]1CO2 | -1.78% (inactive) | -0.912% | -0.872%
O=C(NCC(F)(F)F)[C@H]1[C@H](CO)[C@H]2Cn3c(ccc(-c4ccncc4)c3=O)[C@H]2N1Cc1ccncc1 | 5.89% (inactive) | -1.87% | 7.77%
CCC(=O)N1[C@H](C(=O)NCc2ccc(F)cc2)[C@@H](CO)[C@@H]2Cn3c(ccc(C4=CCCCC4)c3=O)[C@@H]21 | 2.81% (inactive) | -5.8% | 8.61%
Cc1noc(C)c1S(=O)(=O)N(C)C[C@@H]1OCc2ccccc2-c2ccccc2C(=O)N([C@@H](C)CO)C[C@H]1C | 1.81% (inactive) | 12.5% | -10.7%
C/C=C/c1ccc([C@H]2[C@@H](CO)N(C(=O)CN(C)C)C23CN(C(=O)C2CCCC2)C3)cc1 | -0.233% (inactive) | -6.7% | 6.47%
